# Screens from PubChem.
# Sampled rows, rich in hits. Any-hit rate of the full collection: about 17%.
# TDP1 cell noCPT: qHTS for Inhibitors of human tyrosyl-DNA phosphodiesterase 1 (TDP1): qHTS in cells in absence of CPT; DT40 Tdp1-/- hTDP1 cells, no CPT, ATP luminescence, 48 h; Potency, µM (series often up to 46.2 µM), inactives show at the top dose activity change, negative = growth inhibition, most hits filed as inhibitors; hit rate 15% among 420,000; further: on the % scale 0 is the no-effect control and ±100 the full control effect; nearly all actives have a fitted effect of over 55% in size
#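 Compound effects on proliferation are scored in DT40 Tdp1-/-;hTDP1 cells in the absence of CPT. ATP levels (CellTiter-Glo luminescence) are recorded after a ≥48 hr, 37 °C incubation.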
# TGFb SMAD3 inh: blocks TGF-b signaling. HepG2 CAGA-GFP TGF-b/SMAD3 reporter, GFP fluorescence, 18 h; TGF-beta stimulated, 500 pg/mL final. Potency, µM (doses to about 46.1 µM), for the others: at the top dose activity, negative = inhibition, usual class: inhibitors. AID 588855. hit rate 1.2% among 410,000; further: on the % scale 0 is the no-effect control and ±100 the full control effect; nearly all actives have a fitted effect of over 65% in size
#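 Using HEPG2 CAGA-GFP reporter cells at 1000 cells/well, we pinned test compounds, stimulated with recombinant TGF-beta (500 pg/mL final) and measured total well GFP after 18 h.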
# TDP1 cell CPT: DT40-hTDP1 cell growth loss with CPT | AID 686979 | hit rate 12% among 420,000 | chicken DT40 Tdp1-/-;hTDP1 cells + 20 nM CPT, ATP luminescence, 48 h | Potency, µM (highest dose often 46.2 µM), for inactives: at the top dose activity change, negative = growth inhibition, hits mostly inhibitors; further: on the % scale 0 is the no-effect control and ±100 the full control effect; nearly all actives have a fitted effect of over 55% in size
#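 Cell growth measured by CellTiter-Glo luminescence after a minimum 48 h, 37 C compound exposure with 20 nM CPT in Tdp1-knockout DT40 cells stably expressing hTDP1, seeded 400/well; qHTS titration format.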
# ATXN2 expr inh: reduces ATXN2 reporter expression in HEK-293 cells; HEK-293 ATXN2-luciferase reporter, luminescence, 24 h; Potency, µM (top dose mostly 57 µM), inactives show top-dose activity change, negative = inhibition, most hits filed as inhibitors; hit rate 0.72% among 360,000; AID 1745845; further: on the % scale 0 is the no-effect control and ±100 the full control effect; nearly all actives have a fitted effect of over 55% in size
#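 ATXN2-luciferase reporter cells (luciferase flanked by upstream and downstream ATXN2 gene portions) were treated 24 h at 37 °C with compounds at up to 57 uM. SteadyGlo luminescence gave expression; GF-AFC fluorescence gave viability.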
# HepG2 tox: counter-screen for TGF-b inhibitors: cytotoxicity in HepG2 cells; HepG2 CAGA-GFP viability, ATP luminescence, 18 h; Potency, µM (series often up to 46.1 µM), for the others: top-dose activity change, negative = cytotoxicity, usual class: cytotoxic; hit rate 0.76% among 410,000; AID 588856
#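 CellTiter-Glo luminescence gave cytotoxicity after 18 hours at 37 degrees C. The cells were HepG2 CAGA-GFP in 1% FBS DMEM, stimulated with 500 pg/mL TGF-beta after compound addition. %Activity was normalised to no-cell wells (complete cell-killing) and DMSO (no toxicity), and curves were fitted and classified.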
# ATXN viability: cell viability loss in ATXN counter-screen | Potency, µM (series often up to 56.7 µM), actives largely listed as cytotoxic | hit rate 0.49% among 400,000 | S2 cells (HEK-293 line with an ATXN2-luciferase reporter) viability, CellTiter-Fluor protease fluorescence, 24 h; further: nearly all actives have a fitted effect of over 40% in size
# The depositor's hits bear a star; i = inactive; ? = inconclusive; nt = no result given; ! = a repeat was not active; [ ] = another dose, or the depositor's remark. The call rests on the fitted dose curve; in most records, active means well fitted curve in the direction sought with a large enough effect; inconclusive means small, poorly fitted or top-dose-only effect, or another doubt; inactive means no such curve, though single readings can be large; an effect the other way counts as inactive or inconclusive. Potency means the concentration at half of the fitted maximal effect.
SMILES,TDP1 cell noCPT,TGFb SMAD3 inh,TDP1 cell CPT,ATXN2 expr inh,HepG2 tox,ATXN viability
COc1ccc(N2C(=O)/C(=C/c3ccc(C)o3)C(=O)NC2=S)cc1,?,1.2%,14.6µM*,3.8%,4.3%,i
Cc1cccc(C)c1NC1=NCCCCS1,-3.1%,-2.8%,-13.3%,-38.0%,-5.2%,i
COc1ccc(NS(=O)(=O)c2ccc3c(c2)oc(=O)n3C)cc1Cl,16.4µM*,?,13µM*!,-21.8%,5.1%,i
O=C(Nc1ccc2c(c1)OCCO2)c1cccn(Cc2cccc(F)c2)c1=O,23.1µM*,?,20.6µM*,-1.1%,-27.5%,i
Cc1nnc2n1-c1ccc(Cl)cc1C(c1ccccc1Cl)=NC2,-2.9%,nt,-3.4%,nt,nt,nt
CC1CCCN(CCCNC(=O)c2ccc3c(c2)N(Cc2cccc(Cl)c2)C(=O)c2ccccc2S3=O)C1 (configuration not stated),?,17.8µM*,?,nt,12.6µM*,?
COc1ccc(-[n+]2c(-c3ccccc3)cc(-c3ccc(C)cc3)cc2-c2ccccc2)cc1,1.16µM*,7.08µM*,2.59µM*,?,-33.4%,?
Cc1ccccc1-n1c(-c2ccco2)nc2ccccc2c1=O,9.2µM*,-5.0%,11.6µM*,-12.2%,-19.2%,?
Cc1cc(OCC(=O)N2CCC(C(N)=O)CC2)c2c3c(c(=O)oc2c1)CCCC3,-26.8%,21.7%,23.1µM*,9.9%,-0.3%,i
NP(N)(=O)NC(=O)c1ccc(F)cc1,?,nt,?,4.2%,nt,i
Cc1nc2ccccn2c1P(=S)(c1ccccc1)c1ccccc1,nt,?,nt,-7.7%,-10.6%,i
Cc1cccc(C)c1NC(=O)CN1CCCC1=O,-7.7%,nt,-2.1%,-4.5%,nt,i
COc1ccc(-n2c(-c3ccco3)nc3ccccc3c2=O)cc1,23.1µM*,-18.3%,?,-16.1%,-6.4%,i
CCCCOP(=O)(OCCCC)C(Nc1ccc(C(=O)OCC)cc1)c1ccncc1 (configuration not stated),11.6µM*,?,?,-17.1%,-25.0%,i
CC(=O)Nc1ccc(OCCF)cc1,1.4%,-2.4%,11.6%,4.9%,1.0%,i
COc1ccc(-c2cc(-c3ccccc3)[n+](C)c(-c3ccccc3)c2)cc1,0.581µM*,?,1.03µM*,8.91µM*,-12.8%,i
CC(=O)O[C@@H]1CN2CCC1CC2,-6.2%,nt,-4.2%,nt,nt,nt
O=C1NC(=O)C(Sc2ccccc2[N+](=O)[O-])C(=O)N1,?,-4.7%,?,-1.1%,-31.4%,i
CCc1cc2c(=O)n(C(C)C(=O)OC3CCCCC3)cnc2s1 (configuration not stated),?,-1.7%,?,86.2%,-19.7%,i
CCOC(=O)C12C(=O)OCC1C2c1ccccc1 (configuration not stated),-13.7%,nt,6.9%,4.1%,nt,i
Cc1cc(C)cc(NC(=O)CCNC(=O)N2C[C@H]3C[C@@H](C2)c2cccc(=O)n2C3)c1,2.9%,?,40.7%,1.3%,1.7%,i
O=C(COc1ccc(Br)cc1)N1CCN(Cc2c[nH]c3ccccc23)CC1,2.31µM*,11.2µM*,1.3µM*,-7.0%,-62.9%,i
CCCCCCC(=O)N/N=C/c1c(O)n(CCCC)c(=S)[nH]c1=O,18.4µM*,29.0%,?,?,14.3%,i
C[n+]1c(-c2ccccc2)cc(CCCCc2cc(-c3ccccc3)[n+](C)c(-c3ccccc3)c2)cc1-c1ccccc1,5.17µM*,0.0%,2.59µM*,?,-22.0%,i
COc1ccc(OC)c(CC(C)N)c1 (configuration not stated),-15.7%[92.5 µM],nt,-19.0%[92.5 µM],2.3%[116 µM],nt,?
SMILES,TDP1 cell noCPT,TGFb SMAD3 inh,TDP1 cell CPT,ATXN2 expr inh,HepG2 tox,ATXN viability
COc1cccc(OC)c1-c1nn2c(-c3n[nH]c4c3CCC4)nnc2s1,5.62µM*,?,6.31µM*,nt,-19.2%,nt
O=C1NC(=O)C(CCc2ccncc2)(Cc2ccc([N+](=O)[O-])cc2)C(=O)N1,-8.9%,-4.7%,-18.3%,7.6%,1.5%,i
CCOC(=O)[C@]12Cc3ccccc3[C@H]1N(C(C)C)C(=O)c1ccccc12,23.1µM*,nt,?,?,nt,nt
COC(=O)C1=C(c2cc3ccccc3s2)C[C@@H]2CC[C@H]1N2C(=O)NC1CCCCC1,?,?,18.4µM*,?,-44.6%,?
COc1cc(NC(=O)C2CCCN(S(=O)(=O)c3ccc4c(c3)oc(=O)n4C)C2)cc(OC)c1 (configuration not stated),?,1.9%,?,-3.7%,-35.9%,i
O=C(Nc1ccc2c(c1)OCO2)c1cccn(Cc2cccc(F)c2)c1=O,-17.6%,?,-13.3%,7.0%,3.2%,i
Clc1ccc2c(c1)C(OC1CN3CCC1CC3)c1ccccc1CS2 (configuration not stated),14.6µM*,?,16.4µM*,?,-110.6%,nt
Cc1ccc(S(=O)(=O)N2Cc3ccccc3-n3nncc3C2)cc1,?,7.8%,?,-17.1%,-13.2%,i
O=P(Oc1ccc(Cl)cc1)(N1CC1)N1CC1,?,-1.8%,6.51µM*,7.9%,-6.1%,i
CCN(CC)CCO[C@H]1CC[C@@]2(C)C(=CC[C@@H]3[C@H]2CC[C@]2(C)C(=O)CC[C@H]32)C1,2.37µM*,nt,2.37µM*,nt,nt,nt
CCCCn1c(-c2nn(C)cc2Cl)n[nH]c1=S,?,-3.7%,-12.2%,-5.3%,15.8%,i
Cc1cc(OC(=O)c2ccco2)c2c3c(c(=O)oc2c1)CCCC3,10.3µM*,?,11.6µM*,-15.2%,-32.2%,i
